T cruzi growth-1 – blocks T. cruzi growth in NIH3T3 culture. T. cruzi beta-gal in NIH3T3, GalScreen luminescence, 90 h. inhibition, % at 8.34 µM. actives 5.9% (n = 77,000);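 active = mean inhibition above about 93%, with at least 55% of replicates each passing it, limit read from the data, passing the limit was not always enough; inconclusive = only one of those two conditions holds; inactive = neither condition holds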
C diff growth – inhibitors of Clostridium difficile growth | Clostridium difficile clinical isolate growth, OD600, 24 h; hits give low values | growth activity, negative = inhibition, % at 16 µg/mL (by protocol) | actives 0.25% (n = 86,000);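 active = mean growth activity at or below -80% and every replicate also at or below -80%; inconclusive = mean at or below -80% but some replicate above -80%; inactive = mean growth activity above -80%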;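 note: 0% = DMSO wells and -100% = levofloxacin 16 µg/mL wells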
Pf Dd2 inh – blocks growth of Plasmodium falciparum Dd2 parasites; P. falciparum Dd2 growth, SYBR Green, 72 h; hits give low values; activity change, % at 10 µM; actives 2.3% (n = 94,000); in the data active = activity change below about -80%; inconclusive = no clear call, values can overlap the other calls
T cruzi growth-2 – Trypanosoma cruzi proliferation inhibition. actives 72% (n = 5,600). inhibition, % at 8.35 µM. AID 651739. T. cruzi beta-gal in NIH3T3, GalScreen luminescence, 90 h. shares compounds with T cruzi growth-1;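 active = mean replicate inhibition above about 95% and at least 55% of replicates individually reaching it, limit read from the data; inconclusive = only one of the two criteria is met; inactive = neither criterion is met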
T cruzi growth-3 – Trypanosoma cruzi proliferation inhibition; actives 21% (n = 5,600); T. cruzi beta-gal in NIH3T3, GalScreen luminescence, 90 h; shares compounds with T cruzi growth-1; AID 651740; inhibition, % at 2.09 µM;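 active = mean inhibition above about 95%, with at least 55% of replicates also reaching it, limit read from the data; inconclusive = meets just one of the two conditions; inactive = meets neither condition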;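 note: plate controls were neutral control median for no effect and positive control median for full effect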
NIH3T3 tox – cytotoxicity in mouse NIH/3T3 fibroblasts | AID 651742 | NIH/3T3 viability, CellTiter-Glo ATP luminescence, 90 h | shares compounds with T cruzi growth-1 | actives 14% (n = 5,600) | cytotoxicity (signal decrease), % at 8.35 µM;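 active = mean signal decrease across replicates above about 35% based on untreated-well scatter, with enough replicates individually passing, limit read from the data; inconclusive = no rule stated though some were filed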;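 note: 0% = median of neutral control wells and 100% = median of positive control wells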
NIH3T3 tox 2 – NIH/3T3 (mouse) viability loss; shares compounds with T cruzi growth-1; NIH/3T3 viability, CellTiter-Glo ATP luminescence, 90 h; inhibition, % at 24.9 µM; AID 651744; actives 56% (n = 5,600);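 active = mean loss of cell viability signal at or above a set limit, and enough replicates individually reaching it; inconclusive = meets only the mean limit or only the replicate share; inactive = meets neither condition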;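 note: 0% = median of neutral control wells and 100% = median of positive control wells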
Starred values were filed as active, the others as inactive; ? = inconclusive; . = no result shown; + = active, no number. Compounds with a hit are over-represented: about 6.7% of the library has one in this group of screens.

SMILES	T cruzi growth-1	C diff growth	Pf Dd2 inh	T cruzi growth-2	T cruzi growth-3	NIH3T3 tox	NIH3T3 tox 2
C[C@H]1CN([C@@H](C)CO)S(=O)(=O)c2ccc(/C=C/c3ccccc3)cc2O[C@H]1CN(C)C(=O)NC1CCCC1	102*	-2	-66	99*	73	34	102*
COc1ccc(S(=O)(=O)N(C)C[C@@H]2OCCCC[C@@H](C)Oc3ccc(NS(=O)(=O)c4ccc(Cl)cc4)cc3C(=O)N([C@@H](C)CO)C[C@H]2C)cc1	.	-1	-41	.	.	.	.
CC(C)CC#Cc1ccc([C@H]2[C@H]3CN(C(=O)NC4CCCC4)CCCCN3[C@H]2CO)cc1	?	8	-6	110*	51	9	104*
O=C(C[C@@H]1C=C[C@@H](NC(=O)CC2CC2)[C@@H](CO)O1)NCc1ccc(-c2ccccc2)cc1	4	.	-1	.	.	.	.
C[C@@H]1CN([C@@H](C)CO)S(=O)(=O)c2ccc(C#CC3CCCC3)cc2O[C@@H]1CN(C)C(=O)Nc1cc(F)ccc1F	.	.	-31	.	.	.	.
CC(=O)N1[C@@H]2c3ccc(C4=CCCCC4)c(=O)n3C[C@H]1[C@H](CO)[C@H]2C(=O)N[C@@H](C)c1ccccc1	+	0	.	-46	-59	3	2
C[C@@H]1CN([C@@H](C)CO)C(=O)c2cc(NC(=O)CCCCCC(=O)Nc3ccccc3N)ccc2O[C@H]1CN(C)S(C)(=O)=O	.	0	35	.	.	.	.
COc1cccc(-c2ccc([C@H]3[C@@H](CO)N(C(=O)Cc4ccncc4)[C@H]3C#N)cc2)c1	91	17	-18	.	.	.	.
C[C@@H]1CCCCO[C@@H](CN(C)Cc2ccncc2)[C@@H](C)CN([C@H](C)CO)C(=O)c2cc(NC(=O)CCCCCC(=O)Nc3ccccc3N)ccc2O1	.	-3	-37	.	.	.	.
C[C@@H]1CCCCO[C@H](CN(C)C(=O)Nc2ccc(C(F)(F)F)cc2)[C@H](C)CN([C@H](C)CO)C(=O)c2cc(NS(=O)(=O)c3ccc(F)cc3)ccc2O1	84	7	-41	.	.	.	.
COc1ccc(NC(=O)Nc2ccc3c(c2)CC(=O)N([C@@H](C)CO)C[C@@H](C)[C@@H](CN(C)CC2CCCCC2)O3)cc1	50	-11	-29	.	.	.	.
C[C@@H]1CN([C@H](C)CO)C(=O)c2cc(C#CCN(C)C)cnc2O[C@H]1CN(C)Cc1ccccc1F	101*	-1	-10	83	29	15	5
Cc1cc(C(=O)Nc2cccc3c2O[C@@H](CN(C)Cc2ccncc2)[C@H](C)CN([C@H](C)CO)C3=O)n(C)n1	0	2	3	.	.	.	.
C[C@@H]1CCCCO[C@H](CN(C)C(=O)c2ccncc2)[C@@H](C)CN([C@H](C)CO)C(=O)c2cc(NC(=O)Cc3ccccc3)ccc2O1	40	0	-23	.	.	.	.
C[C@@H]1CN([C@H](C)CO)S(=O)(=O)c2ccc(C#CCN(C)C)cc2O[C@H]1CN(C)Cc1ccc2c(c1)OCO2	105*	1	-56	100*	69	59*	107*
COc1ccccc1CNC(=O)C[C@H]1CC[C@H]2[C@@H](COC[C@H](O)CN2C(=O)Nc2ccc(C(F)(F)F)cc2)O1	63	.	-36	.	.	.	.
CC(C)CC#Cc1cnc2c(c1)C(=O)N([C@H](C)CO)C[C@@H](C)[C@H](CN(C)S(=O)(=O)c1cn(C)cn1)O2	28	-1	-6	.	.	.	.
CN(C)C(=O)c1cccc(-c2ccc3c(c2)[C@H]2[C@H](CCN2C(=O)c2ccccc2)[C@@H](CO)N3C)c1	102*	12	-75	100*	72	9	-5
CCC(=O)N1CC[C@@H]2[C@H](CO)Nc3ccc(-c4ccc(C(=O)N(C)C)cc4)cc3[C@@H]21	108*	-7	-12	101*	57	3	-2
C[C@@H]1CCCCO[C@H](CN(C)C(=O)Nc2cccc3ccccc23)[C@H](C)CN([C@@H](C)CO)C(=O)c2cc(NC(=O)Nc3ccc(F)cc3)ccc2O1	101*	7	-83*	112*	60	-14	-11
C[C@@H]1CN([C@@H](C)CO)C(=O)c2cc(NS(C)(=O)=O)ccc2O[C@@H](C)CCCCO[C@@H]1CN(C)C(=O)Nc1ccc(C(F)(F)F)cc1	.	2	-43	.	.	.	.
O=C(NCC1CC1)[C@@H]1[C@@H](CO)[C@@H]2Cn3c(ccc(-c4ccc(F)cc4)c3=O)[C@H]1N2	7	0	-6	.	.	.	.
C[C@@H](NC(=O)C[C@H]1CC[C@@H](NC(=O)Cc2ccccn2)[C@H](CO)O1)c1ccccc1	1	.	8	.	.	.	.
CN1[C@H](C(=O)NCC(F)(F)F)[C@@H](CO)[C@@H]2Cn3c(ccc(-c4ccc(F)cc4)c3=O)[C@@H]21	34	0	3	.	.	.	.
C[C@@H]1CN([C@@H](C)CO)S(=O)(=O)c2ccc(-c3ccccc3)cc2O[C@H]1CN(C)C(=O)C1CC1	?	-3	-13	78	29	38*	59*
SMILES	T cruzi growth-1	C diff growth	Pf Dd2 inh	T cruzi growth-2	T cruzi growth-3	NIH3T3 tox	NIH3T3 tox 2
COc1ccc(S(=O)(=O)N(C)C[C@@H]2OCCCC[C@@H](C)Oc3ccc(NS(=O)(=O)c4ccc(F)cc4)cc3C(=O)N([C@@H](C)CO)C[C@H]2C)cc1	101*	7	-2	103*	65	-31	-6
C[C@@H]1CN([C@H](C)CO)C(=O)c2cc(NC(=O)NC3CCCCC3)ccc2O[C@H]1CN(C)Cc1ccc(Cl)c(Cl)c1	93*	3	-4	106*	-22	20	13
Cc1ccc(S(=O)(=O)N(C)C[C@@H]2Oc3c(NC(=O)Nc4cccc5ccccc45)cccc3C(=O)N([C@@H](C)CO)C[C@H]2C)cc1	110*	-11	-67	-8	-14	-9	-9
C[C@H](CO)N1C[C@H](C)[C@H](CN(C)C(=O)NC2CCCCC2)Oc2cc(/C=C/c3ccccc3)ccc2S1(=O)=O	.	8	-33	.	.	.	.
C[C@H](CO)N1C[C@H](C)[C@@H](CN(C)Cc2ccc(Cl)c(Cl)c2)OCCCC[C@H](C)Oc2ccc(NC(=O)Nc3ccc4c(c3)OCO4)cc2C1=O	77	0	11	.	.	.	.
Cc1cccc(S(=O)(=O)N(C)C[C@H]2OCc3ccccc3-c3c(n(C)c4ccccc34)C(=O)N([C@@H](C)CO)C[C@H]2C)c1	99*	.	-85*	100*	108*	-5	18
CC(C)NC(=O)N(C)C[C@H]1Oc2c(NC(=O)Nc3ccccc3)cccc2C(=O)N([C@@H](C)CO)C[C@H]1C	45	5	-55	.	.	.	.
CCC(=O)Nc1ccc2c(c1)C(=O)N(C)[C@H]1CC[C@H](CC(=O)Nc3ccc(C(C)C)cc3)O[C@@H]1CO2	40	-5	4	.	.	.	.
COc1ccc2c3c([nH]c2c1)[C@@H](CO)N(Cc1cccc(F)c1)CC31CN(Cc2ccccn2)C1	.	0	?	.	.	.	.
O=S(=O)(Cc1ccccc1)N1CCCCN2[C@H](CO)[C@H](c3ccc(-c4cccnc4)cc3)[C@H]2C1	108*	-7	-44	108*	59	2	27*
C[C@@H]1CCCCO[C@@H](CN(C)C(=O)Nc2ccc(C(F)(F)F)cc2)[C@H](C)CN([C@@H](C)CO)C(=O)c2cc(NS(=O)(=O)c3ccc(F)cc3)ccc2O1	84	0	-6	.	.	.	.
O=C(c1cccc(F)c1)N1CCCCN2[C@H](C1)[C@@H](c1ccc(/C=C/c3ccccc3)cc1)[C@@H]2CO	111*	-6	-50	92	83	54*	39*
CC=Cc1ccc2n(c1=O)C[C@@H]1[C@@H](CO)[C@H](C(=O)NC3CCC3)[C@H]2N1Cc1ccncc1 (mixture of isomers)	.	-1	31	.	.	.	.

Screening results as filed in PubChem BioAssay.
